The text below walks through data of the supplement of paper PMC3342239.

Counter-ions that a name gives are not always drawn.

The subject of the assay is Saccharomyces cerevisiae. Briefly: fraction of cells in G1 phase (DNA content, flow cytometry); higher = more cells with unreplicated DNA (G1 delay). Conditions: temperature: 30 C; YPD; JTY2953 pdr5 snq2 (sensitized); drug added to: cultures diluted from stationary phase; 6-7 h. The method, boiled down: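 S. cerevisiae in YPD at 30°C was dosed with library drugs, using a final 20 µg/ml for sensitized JTY2953 diluted 1∶200 from overnight and fixed at 6–7 h, or dosing dividing JTY2953 (fixed at 6 h) and BY4741 (fixed at 4.33 h). Ethanol-fixed, SYTOX Green-stained cells were read by flow cytometry (10,000 events). The G1 fraction is taken as the Dean-Jett-Fox G1 peak area divided by the G1 and G2/M areas combined.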
In general terms: A flow cytometer gives signals particle by particle.
As for `COc1cc(C(=O)OCCCN2CCCN(CCCOC(=O)c3cc(OC)c(OC)c(OC)c3)CC2)cc(OC)c1OC` [Dilazep] (33.074 µM), the “fraction of cells in G1 phase” value is 0.47.
Turning to `Cc1cnc(C(=O)NCCc2ccc(S(=O)(=O)NC(=O)NC3CCCCC3)cc2)cn1` [Glipizide] (44.8889 µM), the “fraction of cells in G1 phase” value is 0.577.
The result for `Clc1ccc2c(c1)C(N1CCNCC1)=Nc1ccccc1O2` [Amoxapine] (63.737 µM) reads 0.581; that for `CC(C)(C)NCC(O)c1ccc(O)c(CO)c1` (stereo not drawn) [Salbutamol sulfate] (83.5711 µM), 0.535.
On to `COc1cc(C(=O)NS(=O)(=O)c2ccccc2C)ccc1Cc1cn(C)c2ccc(NC(=O)OC3CCCC3)cc12` [Zafirlukast] (34.741 µM), for which the “fraction of cells in G1 phase” value was found to be 0.509.
The result for `CCCN[C@H]1CCc2nc(N)sc2C1` [Pramipexole] (94.6382 µM) reads 0.48.
To `CN(C)CCCN1c2ccccc2CCc2ccccc21` [Imipramine HCl] (71.3225 µM) belongs 0.524; to `CN1C(C(=O)Nc2ccccn2)=C(O)c2sccc2S1(=O)=O` [Tenoxicam] (59.2806 µM), 0.469.
Take `COc1cc2c3cc1Oc1cc(ccc1O)C[C@@H]1c4c(cc(OC)c(O)c4Oc4ccc(cc4)C[C@@H]3N(C)CC2)CC[N+]1(C)C` [Tubocurarine Cl  (+)] (32.8004 µM): the “fraction of cells in G1 phase” value came out at 0.464.
As for `CN(C)CCC=C1c2ccccc2CCc2ccccc21` [Amitriptyline HCl] (63.7146 µM), the “fraction of cells in G1 phase” value worked out at 0.418.
For the compound `CN(C)CCOC(c1ccccc1)c1ccccc1` [Diphenhydramine HCl] (78.3199 µM), the “fraction of cells in G1 phase” value was 0.446.
The result for `Cc1cc2c(OCC(CNC(C)(C)C)OC(=O)c3ccccc3)cccc2[nH]1` (stereo not drawn) [Bopindolol malonate] (52.5636 µM) reads 0.517; that for `CC1(C)O[C@@H]2C[C@H]3[C@@H]4C[C@H](F)C5=CC(=O)C=C[C@]5(C)[C@@]4(F)[C@@H](O)C[C@]3(C)[C@]2(C(=O)CO)O1` [Fluocinolone acetonide] (44.1989 µM), 0.48; that for `CC1(C)S[C@@H]2[C@H](NC(=O)[C@H](N)c3ccc(O)cc3)C(=O)N2[C@H]1C(=O)O` [Amoxicillin] (54.7345 µM), 0.457.
Turning to `CC[C@]1(O)C[C@@H]2CN(CCc3c([nH]c4ccccc34)[C@@](C(=O)OC)(c3cc4c(cc3OC)N(C)[C@H]3[C@@](O)(C(=O)OC)[C@H](OC(C)=O)[C@]5(CC)C=CCN6CC[C@]43[C@@H]65)C2)C1` [Vinblastine sulfate] (21.9998 µM), the “fraction of cells in G1 phase” value is 0.495.
Consider `CC12CC3CC(C)(C1)CC(N)(C3)C2` [Memantine HCl] (111.54 µM), for which the “fraction of cells in G1 phase” value is 0.532.
To `COc1ccc2cc([C@H](C)C(=O)O)ccc2c1` [Naproxen] (86.8561 µM) belongs 0.514; to `Cc1cc2c(s1)Nc1ccccc1N=C2N1CCN(C)CC1` [Olanzapine] (64.0123 µM), 0.527; to `COc1ccc([C@@H]2Sc3ccccc3N(CCN(C)C)C(=O)[C@@H]2OC(C)=O)cc1` [Diltiazem] (44.3459 µM), 0.544.
As for `C=C(CC)C(=O)c1ccc(OCC(=O)O)c(Cl)c1Cl` [Ethacrynic acid] (65.9752 µM), the “fraction of cells in G1 phase” value worked out at 0.513.
In the case of `O=C(O)/C=C/c1ccc(Cn2ccnc2)cc1` [Ozagrel] (87.6221 µM), the “fraction of cells in G1 phase” value was 0.471.
The result for `CC(=O)SCC(Cc1ccccc1)C(=O)NCC(=O)OCc1ccccc1` (stereo not drawn) [Racecadotril] (51.8826 µM) reads 0.509; that for `CN1[C@@H](CC(=O)c2ccccc2)CCC[C@H]1C[C@H](O)c1ccccc1` [Lobeline] (59.2652 µM), 0.525.
To `O=C(CCCN1CCC(O)(c2cccc(C(F)(F)F)c2)CC1)c1ccc(F)cc1` [Trifluperidol 2HCl] (48.8487 µM) belongs 0.563; to `CN(Cc1ccc(C(C)(C)C)cc1)Cc1cccc2ccccc12` [Butenafine] (62.9964 µM), 0.405.
For the compound `N/C(=N\C(=O)c1nc(Cl)c(N)nc1N)NCc1ccccc1` [Benzamil HCl] (56.1482 µM), the “fraction of cells in G1 phase” value is 0.493.
As to `CC(C)(C)NC(=O)[C@H]1CC[C@H]2[C@@H]3CC[C@H]4NC(=O)C=C[C@]4(C)[C@H]3CC[C@]12C` [Finasteride] (53.6833 µM), the “fraction of cells in G1 phase” value is 0.558.
The result for `Nc1nc(N)nc(-c2cc(Cl)ccc2Cl)n1` [Irsogladine maleate] (78.0958 µM) reads 0.471; that for `CCOC(=O)C1=C(C)NC(C)=C(C(=O)OC)C1c1cccc([N+](=O)[O-])c1` (stereo not drawn) [Nitrendipine] (55.4985 µM), 0.472; that for `OCCN(CCO)c1nc(N2CCCCC2)c2nc(N(CCO)CCO)nc(N3CCCCC3)c2n1` [Dipyridamole] (39.6324 µM), 0.535.
As to `CN1CCCN=C1/C=C/c1cccs1` [Pyrantel pamoate] (33.6309 µM), the “fraction of cells in G1 phase” value was found to be 0.464.
To `CC(CCc1ccc(O)cc1)NCCc1ccc(O)c(O)c1` (stereo not drawn) [Dobutamine HCl] (66.3594 µM) belongs 0.528; to `N#Cc1ccc(C(c2ccc(C#N)cc2)n2cncn2)cc1` [Letrozole] (70.099 µM), 0.519; to `O=C(O)Cc1sc(-c2ccccc2)nc1-c1ccc(Cl)cc1` [Fentiazac] (60.6414 µM), 0.533.
The result for `CCCSc1ccc2[nH]c(NC(=O)OC)nc2c1` [Albendazole] (75.3761 µM) reads 0.475; that for `c1ccc2c(CC3=NCCN3)cccc2c1` [Naphazoline HCl] (95.1108 µM), 0.456; that for `CC(C)Cn1cnc2c(N)nc3ccccc3c21` [Imiquimod] (83.2257 µM), 0.484.
With `COc1ccccc1OCC(O)CN1CCN(CC(=O)Nc2c(C)cccc2C)CC1` (stereo not drawn) [Ranolazine 2HCl] (46.7783 µM), the “fraction of cells in G1 phase” value turned out to be 0.445.
